Source: PubChem BioAssay
TDP1 inh = TDP1 (human) enzyme inhibition; recombinant TDP1, AlphaScreen DNA substrate cleavage; AID 485290; 0.28% of 350,000 active; Q9NUW8; Potency, µM (series often up to 130 µM), inactives show top-dose activity change, negative = inhibition, hits mostly inhibitors; further: on the % scale 0 is the no-effect control and ±100 the full control effect; nearly all actives have a fitted effect of over 40% in size
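Compounds were preincubated with Tdp1 (1 nM final) for 15 min at room temperature before substrate (15 nM final) started a 5 min reaction; beads (10 ug/ml final) were then added for 10 min before AlphaScreen detection.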
Tb PFK inh = blocks T. brucei phosphofructokinase | O15648 | T. brucei PFK, ADP-Glo luminescence | Potency, µM (highest dose often 57.5 µM), for the others: at the top dose activity, negative = inhibition, actives largely listed as inhibitors | 0.17% of 330,000 active | AID 485367;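 further: 0% = uninhibited 1x PFK enzyme wells and -100% = no-enzyme wells; nearly all actives have a fitted effect of over 60% in size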
Target sequence (O15648 whole entry, looked up): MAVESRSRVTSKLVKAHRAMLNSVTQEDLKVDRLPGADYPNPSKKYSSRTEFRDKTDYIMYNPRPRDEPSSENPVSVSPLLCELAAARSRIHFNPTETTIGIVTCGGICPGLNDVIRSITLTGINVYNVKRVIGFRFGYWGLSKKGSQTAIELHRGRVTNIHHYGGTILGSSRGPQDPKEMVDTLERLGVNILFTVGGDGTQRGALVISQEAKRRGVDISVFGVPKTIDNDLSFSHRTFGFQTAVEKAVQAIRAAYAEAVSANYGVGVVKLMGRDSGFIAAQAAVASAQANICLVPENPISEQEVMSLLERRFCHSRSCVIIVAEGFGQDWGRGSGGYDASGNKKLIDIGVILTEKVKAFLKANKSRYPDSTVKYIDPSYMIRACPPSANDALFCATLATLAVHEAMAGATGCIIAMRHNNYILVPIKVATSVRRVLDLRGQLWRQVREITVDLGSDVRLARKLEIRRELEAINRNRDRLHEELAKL
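Luminescent ADP detection (ADP-Glo, two-step: ATP depletion then ADP-to-ATP conversion for luciferase) reported PFK activity after 45 min room-temperature reaction of 1.25 nM enzyme with 0.5 mM F6P and 0.1 mM ATP at pH 8.0.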
PLK1 PBD block = PLK1 (human) polo-box domain binding inhibition; P53350; Plk1 PBD binding of FITC phosphopeptide, fluorescence polarization; Potency, µM, without a hit: max response, negative = inhibition, hits mostly inhibitors; 2.8% of 360,000 active; further: series mostly up to about 57 µM; on the % scale 0 is the no-effect control and ±100 the full control effect; nearly all actives have a fitted effect of over 65% in size
VDR inhibitor = vitamin D3 receptor (human) inhibition; P11473; VDR-SRC2-3 peptide fluorescence polarization, 2 h; Potency, µM, for the others: max response, negative = inhibition, usual class: inhibitors; 0.93% of 400,000 active; further: on the % scale 0 is the no-effect control and ±100 the full control effect
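The screen uses fluorescence polarization to detect compounds that interfere with recruitment of the SRC2-3 coactivator peptide to VDR; plates are read after 2 h at room temperature.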
Pin1 inhibitor = human Pin1 inhibition; Q13526; Pin1 FP peptide displacement, HiFluor488, 10 min; Potency, µM (series often up to 115 µM), for inactives: at the top dose activity, negative = inhibition, actives largely listed as inhibitors; 0.009% of 390,000 active; active means well fitted inhibition curve with a large enough effect in the polarisation, with a control signal flat, not every such curve was filed as active; inconclusive means small, poorly fitted or top-dose-only effect, or effect the other way, or a change in a side signal; inactive means no such curve, though single readings can be large or run the other way; the % refers to the polarisation; further: on the % scale 0 is the no-effect control and ±100 the full control effect
Target sequence (Q13526 whole entry, looked up): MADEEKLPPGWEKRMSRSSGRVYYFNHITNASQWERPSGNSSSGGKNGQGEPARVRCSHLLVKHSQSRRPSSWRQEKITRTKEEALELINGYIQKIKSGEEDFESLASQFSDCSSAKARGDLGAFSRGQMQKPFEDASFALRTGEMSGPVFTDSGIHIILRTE
ASM inhibitor = human S-ASM enzyme inhibition | P17405 | Potency, µM (series often up to 57.5 µM), for the others: at the top dose activity change, negative = inhibition, most hits filed as inhibitors | 0.006% of 340,000 active | placental ASM, HMU-PC fluorogenic substrate, 60 min
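HMU-PC0 cleavage (9 uM final) by human placental ASM, 60 min at 37 °C following 10 min compound exposure at RT; stopped at pH 10, fluorescence Ex 386/Em 447 nm.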
* hit, by the source's call; u = inconclusive; x = no result given; [ ] = remark or other dose. Most compounds without a hit are left out; they make up all but 3.1% or so of the library. Unless noted, the call rests on the fitted dose curve; in most records, active means well fitted curve in the direction sought with a large enough effect; inconclusive means small, poorly fitted or top-dose-only effect, or another doubt; inactive means no such curve, though single readings can be large; an effect the other way counts as inactive or inconclusive. Potency means the concentration at half of the fitted maximal effect.

SMILES	TDP1 inh	Tb PFK inh	PLK1 PBD block	VDR inhibitor	Pin1 inhibitor	ASM inhibitor
Cc1ccc(-n2cc(C(=O)Oc3ccc(F)cc3)c3ccccc3c2=O)cc1	2.2%	x	x	-1.3%	13.1%	x
Cc1cc(N/N=C/c2ccco2)c2ccccc2n1	10.1%	-6.4%	23.8µM*	u	3.5%	9.0%
CCCn1nc([N+](=O)[O-])c(C(C#N)c2nc3ccccc3o2)c(Cl)c1=O (stereo unspecified)	2.7%	-5.4%	29.9µM*	u	u	2.5%
COc1ccc(CNc2nc(-c3ccc(N(C)C)cc3)nc3ccccc23)c(OC)c1	x	x	x	35.5µM*	x	x
CCOc1ccccc1CNS(=O)(=O)c1ccc2c(c1)CCCN2C(C)=O	6.6%	x	x	-1.6%	-1.7%	x
COc1cc(/C=C2/C(=N)N3N=C(C(C)C)SC3=NC2=O)ccc1OS(=O)(=O)c1ccccc1	11.9%	-4.5%	37.7µM*	56.2µM*	-4.5%	-4.7%
Cc1cc(O)c(C(C)C)cc1N=Cc1ccccc1O	6.8%	1.0%	10.3%	39.8µM*	0.9%	-11.2%
C=CCCCCCCC=C	9.9%	x	x	x	x	x
CCOC(=O)C(Cc1ccc(NC(=O)/C(=C/c2ccc(OC(C)=O)cc2)NC(C)=O)cc1)N1C(=O)c2ccccc2C1=O (stereo unspecified)	5.9%	-2.7%	26.7µM*	7.8%	5.5%	-1.7%
CCN(CC)CCCNC(=O)C1CCC(CNS(=O)(=O)c2c(C)cc(C)cc2C)CC1 (stereo unspecified)	x	-0.2%	4.7%	12.3%	-2.2%	-0.2%
COc1ccc(-n2sc3ccccc3c2=O)cc1	x	x	2.67µM*	x	x	x
O=C1C2C3C=CC(CNS(=O)(=O)c4ccccc4[N+](=O)[O-])(O3)C2C(=O)N1c1ccccc1 (stereo unspecified)	8.2%	0.5%	67µM*	-13.4%	-1.8%	0.7%
CCc1c(C)c2ccc(O)c(CN3CCN(c4ccccc4)CC3)c2oc1=O	8.6%	x	x	12.8%	-0.4%	x
Cc1ccc(-c2[nH][nH]c(=O)c(=O)c2N=Nc2ccccc2)cc1	6.5%	-1.4%	29.9µM*	-17.9%	-0.5%	-2.6%
CCCSc1ncc(Cl)c(C(=O)Nc2ccc(S(=O)(=O)N(C)c3ccccc3)cc2)n1	7.4%	x	x	17.0%	19.8%	x
CC(=O)N1c2c(cc(Br)cc2S(=O)(=O)N2CCN(C(=O)c3ccco3)CC2)CC1C (stereo unspecified)	0.0%	-1.3%	4.74µM*	u	0.0%	2.8%
O=C(O)c1ccc(CSc2nc3ccccc3[nH]2)cc1	4.7%	0.9%	5.6%	6.6%	0.2%	5.7%
CC(=O)Nc1ccc(NC(=O)c2cc(S(=O)(=O)N3CCCCC3)ccc2C)cc1	1.6%	1.4%	-8.4%	-9.0%	1.1%	0.4%
Cc1ccc(S(=O)(=O)N2[C@@H](c3cccc(Cl)c3)C(C(=O)O)=CC[C@H]2c2ccc(C(C)C)cc2)cc1	-12.5%	-8.5%	21.2µM*	-20.5%	x	-15.8%
O=C(O)CN1C(=O)/C(=C\c2cccc(OCc3ccc(Cl)cc3Cl)c2)SC1=S	0.0%	1.0%	21.2µM*	u	x	u
NC(=O)c1cc[n+](CC(=O)c2ccc(NC(=O)c3ccccc3)cc2)cc1	-8.9%	-29.5%	23.8µM*	u	14.3%	-3.6%
COC(=O)c1cc(OC)c(OC)cc1NC(=O)CN1C(=O)c2ccccc2C1=O	4.2%	-3.3%	-3.4%	-4.9%	-3.8%	-3.3%
O=S(=O)(c1cccc(C(F)(F)F)c1)N1CCN(C(=S)NCc2ccco2)CC1	8.5%	-1.4%	-15.6%	4.8%	-1.5%	-4.5%
Cc1cccc(/C=N/NC(=O)c2cc3c(s2)-c2ccccc2CC3)c1	5.6%	0.5%	21.2µM*	-8.9%	5.1%	219.0%
Nc1nc(Nc2cc(F)cc(F)c2)nc(NC2CCCC2)n1	1.2%	x	x	x	-2.1%	x
SMILES	TDP1 inh	Tb PFK inh	PLK1 PBD block	VDR inhibitor	Pin1 inhibitor	ASM inhibitor
Cc1noc(CN(C)c2ncnc3ccc(-c4ccc5c(c4)OCO5)cc23)n1	-5.7%	x	x	x	u	x
CCOC(=O)c1cnc2c(C)cc(Cl)cc2c1NCCCN1CCOCC1	1.3%	-6.4%	-10.6%	0.7%	u	41.3%
Cc1cccn2c(=O)c3cc(C(=O)NCCc4ccc(S(N)(=O)=O)cc4)n(C)c3nc12	-13.0%	x	x	8.3%	0.8%	x
O=S1(=O)c2ccccc2N(Cc2ccccc2Cl)c2ccccc21	3.2%	x	x	11.2%	-0.5%	x
CN1CCN(C(=O)c2ccccc2NC(=O)c2ccccc2Br)CC1	0.4%	1.4%	4.2%	-17.2%	0.9%	-1.4%
O=C(NCc1ccccc1)[C@]1(C(F)(F)F)C[C@H](CCCO)CCCO1	5.6%	x	x	-8.9%	2.1%	x
Cc1ccc(-c2nc(CS(=O)(=O)CC(=O)Nc3ccc(Br)cc3F)c(C)o2)cc1	1.2%	x	x	-5.3%	14.1%	x
Cc1cccc(OCCSc2nc(N)cc(N)n2)c1	x	-21.0%	3.77µM*	u	1.5%	-1.9%
CC(=O)Nc1ccc(SCC(=O)N(C)CC(=O)Nc2ccccc2Cl)cc1	0.7%	-11.7%	7.52µM*	79.4µM*	11.9%	2.5%
COc1cccc(CNC(=O)c2ccc(NC(=O)N3CC(C)Sc4ccccc43)cc2)c1 (stereo unspecified)	7.6%	x	x	21.9%	22.1%	x
O=C(C1CC=CCC1)N1CCN(C(=O)C2CC=CCC2)CC1 (stereo unspecified)	0.1%[56.1 µM]	-3.4%	29.9µM*	-22.4%	0.8%	1.2%
CCSc1ncc(Cl)c(C(=O)Nc2ccc(S(N)(=O)=O)cc2)n1	x	-0.6%	-13.9%	4.3%	-2.8%	-3.6%
CC(C)CCNC(=O)C(=O)Nc1c2c(nn1-c1ccc(Cl)cc1)CSC2	10.4%	x	x	6.6%	0.9%	x
CNC(=O)c1c(N)sc2c1CCCCC2	-8.6%	-17.9%	x	x	x	x
CCOC(=O)c1cc(-c2ccc(/C=C3/C(=O)NC(=O)C(C#N)=C3C)o2)ccc1Cl	-7.9%	-10.0%	3.36µM*	u	u	-5.5%
COc1ccc(S(=O)(=O)N(CCc2ccccc2)CC(=O)NCc2ccccc2)cc1OC	-1.3%[12.3 µM]	x	x	-11.7%	33.7%	x
Cc1ccc(S(=O)c2snnc2C)cc1 (stereo unspecified)	x	0.2%	-14.5%	1.2%	-0.2%	-2.1%
Cc1ccc(S(=O)(=O)Nc2cccc(-c3ccc4nncn4n3)c2)cc1	-1.8%	0.8%	-10.1%	-13.3%	36.0%	-0.7%
N#Cc1nc(Nc2ccc(C(F)(F)F)cc2)nc(NC2CCCC2)n1	-0.3%	x	x	x	10.0%	x
COc1cc2nc(C3CCC3)n(NC(=O)C3CCC3)c(=O)c2cc1OC	1.0%	-10.6%	23.8µM*	-12.6%	-3.3%	-3.6%
